Inconclusive results are not listed. A call without a number means that no potency is given here. Values without a mark were called inactive. Calls of active or inactive are those of the source. The call rests on the fitted dose curve; in most records, active means well fitted inhibition curve with a large enough effect; inconclusive means small, poorly fitted or top-dose-only effect; inactive means flat fitted curve, though single readings scatter.
What was measured:
[1] = qHTS profiling for inhibitors of Plasmodium falciparum proliferation (AID 504749); further: nearly all actives have a fitted effect of over 60% in size; details: P. falciparum in erythrocytes, SYBR Green DNA, 72 h
Outline: (§1)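 P. falciparum-infected erythrocytes (0.3% parasitemia, 2.5% hematocrit final) were exposed to compounds for 72 h at 37 C in 5% CO2, then lysed with SYBR Green buffer overnight at room temperature; parasite DNA fluorescence was normalized to artemisinin and DMSO controls.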

3D7 = assay: as above; details: P. falciparum in erythrocytes, SYBR Green DNA, 72 h; series mostly up to 28.7 µM
Outline: as §1

AA1029 = assay: as above; details: P. falciparum in erythrocytes, SYBR Green DNA, 72 h; series mostly up to 28.7 µM
Outline: as §1

AS120 = assay: as above; details: P. falciparum in erythrocytes, SYBR Green DNA, 72 h; series mostly up to 28.7 µM
Outline: as §1

ATS189 = assay: as above; details: P. falciparum in erythrocytes, SYBR Green DNA, 72 h; series mostly up to 28.7 µM
Outline: as §1

ATS95 = assay: as above; details: P. falciparum in erythrocytes, SYBR Green DNA, 72 h; series mostly up to 28.7 µM
Outline: as §1

C2A = assay: as above; details: P. falciparum in erythrocytes, SYBR Green DNA, 72 h; series mostly up to 28.7 µM
Outline: as §1

CP185 = assay: as above; details: P. falciparum in erythrocytes, SYBR Green DNA, 72 h; series mostly up to 28.7 µM
Outline: as §1

7G8 = assay: as above; details: P. falciparum in erythrocytes, SYBR Green DNA, 72 h; series mostly up to 28.7 µM
Outline: as §1

[2] = at 28.7 µM (top of the series), parasite line A
[3] = at 28.7 µM (top of the series), parasite line B
[4] = at 12.8 µM (top of the series), parasite line A
[5] = at 12.8 µM (top of the series), parasite line B
Potency means the concentration at half of the fitted maximal effect.

Compound	activity, negative = inhibition [1, 2] [%]	activity, negative = inhibition [1, 3] [%]	Potency (3D7)	Potency (AA1029)	Potency (AS120)	Potency (ATS189)	Potency (ATS95)	Potency (C2A)	Potency (CP185)	Potency (7G8)	Potency ([1]; parasite line A)	Potency ([1]; parasite line B)	activity, negative = inhibition [1, 4] [%]	activity, negative = inhibition [1, 5] [%]
CC(C)C(=O)Nc1ccc([N+](=O)[O-])c(C(F)(F)F)c1	5.81	10.3	inactive	inactive	inactive	inactive	inactive	inactive	inactive	–	–	–	–	–
CC(C)(Oc1ccc(C2CC2(Cl)Cl)cc1)C(=O)O (configuration not stated)	-6.79	2.45	inactive	inactive	inactive	inactive	inactive	inactive	inactive	–	–	–	–	–
CNCCCC12CCC(c3ccccc31)c1ccccc12	0.742	-2.12	inactive	inactive	inactive	inactive	–	inactive	inactive	10000 nM (active)	–	–	–	–
CN1CCC(=C2c3ccccc3C=Cc3ccccc32)CC1	13.5	3.94	inactive	inactive	–	inactive	inactive	inactive	inactive	–	–	–	–	–
O=C(c1ccc(OCCN2CCCCC2)cc1)c1c(-c2ccc(O)cc2)sc2cc(O)ccc12	–	–	2000 nM (active)	11200 nM (active)	2820 nM (active)	–	–	10000 nM (active)	–	2510 nM (active)	2820 nM (active)	11200 nM (active)	–	–
CC12CC3CC(C)(C1)CC(N)(C3)C2	13.9	1.67	inactive	10000 nM (active)	inactive	inactive	–	inactive	inactive	8910 nM (active)	–	–	–	–
CC(C)NCC(O)COc1ccc(CCOCC2CC2)cc1 (configuration not stated)	13.9	-3.18	inactive	inactive	inactive	–	inactive	inactive	inactive	11200 nM (active)	–	–	–	–
CCCNCC(O)COc1ccccc1C(=O)CCc1ccccc1 (configuration not stated)	–	–	2000 nM (active)	631 nM (active)	316 nM (active)	891 nM (active)	631 nM (active)	1780 nM (active)	1260 nM (active)	251 nM (active)	1000 nM (active)	355 nM (active)	–	–
CCOC(=O)c1ncn2c1CN(C)C(=O)c1cc(F)ccc1-2	8.32	17	inactive	inactive	inactive	inactive	inactive	inactive	inactive	–	–	–	–	–
O=c1c(O)c(-c2ccc(O)c(O)c2)oc2cc(O)cc(O)c12	–	–	12600 nM (active)	–	11200 nM (active)	–	–	–	–	–	–	–	–	–
CC(CCc1ccc(O)cc1)NCCc1ccc(O)c(O)c1 (configuration not stated)	7.14	-3.6	inactive	inactive	inactive	inactive	inactive	inactive	inactive	–	–	–	–	–
CN(Cc1cnc2nc(N)nc(N)c2n1)c1ccc(C(=O)N[C@@H](CCC(=O)O)C(=O)O)cc1	–	–	141 nM (active)	inactive	141 nM (active)	–	–	251 nM (active)	–	126 nM (active)	112 nM (active)	141 nM (active)	–	–
CCCCc1oc2ccccc2c1C(=O)c1cc(I)c(OCCN(CC)CC)c(I)c1	–	–	–	6310 nM (active)	3550 nM (active)	5620 nM (active)	5010 nM (active)	10000 nM (active)	8910 nM (active)	3160 nM (active)	4470 nM (active)	2820 nM (active)	–	–
O=c1[nH]cc(F)c(=O)[nH]1	–	-26.3	–	–	–	inactive	–	–	–	12600 nM (active)	–	–	–	–
Clc1ccccc1C(c1ccccc1)(c1ccccc1)n1ccnc1	–	–	–	891 nM (active)	178 nM (active)	708 nM (active)	1000 nM (active)	1780 nM (active)	1780 nM (active)	–	631 nM (active)	708 nM (active)	–	–
CN1C(C(=O)Nc2ccccn2)=C(O)c2ccccc2S1(=O)=O	–	–	inactive	inactive	inactive	inactive	inactive	inactive	inactive	inactive	–	–	-3.72	-0.0614
CC1(CN2CCC(n3c(=O)[nH]c4ccccc43)CC2)OCc2ccccc2-n2cccc21 (configuration not stated)	–	–	–	–	10000 nM (active)	–	–	–	–	3160 nM (active)	–	–	–	–
CN1CCC(=C2c3ccccc3CC(=O)c3sccc32)CC1	–	–	–	–	–	–	11200 nM (active)	–	–	11200 nM (active)	5010 nM (active)	–	–	–
NC12CC3CC(CC(C3)C1)C2	8.47	14.2	inactive	inactive	inactive	inactive	inactive	inactive	inactive	–	–	–	–	–
CC(C)NCC(O)c1ccc(O)c(O)c1 (configuration not stated)	-3.62	-0.405	inactive	inactive	inactive	inactive	inactive	inactive	inactive	–	–	–	–	–
Nc1nc2c(ncn2COC(CO)CO)c(=O)[nH]1	–	–	inactive	inactive	inactive	inactive	inactive	inactive	inactive	inactive	–	–	-0.332	8.95
CN(C)CCC=C1c2ccccc2C=Cc2ccccc21	-3.11	-19.2	inactive	–	–	inactive	–	inactive	inactive	7940 nM (active)	–	–	–	–
Clc1ccc(C(c2ccccc2Cl)C(Cl)Cl)cc1 (configuration not stated)	-12.9	-9.4	–	inactive	inactive	inactive	inactive	inactive	inactive	–	–	–	–	–
CC(COc1ccccc1)N(CCCl)Cc1ccccc1 (configuration not stated)	7.32	2.35	inactive	–	–	–	–	inactive	inactive	12600 nM (active)	–	–	–	–
Cn1ccc2cc3c(cc21)CCN3C(=O)Nc1cccnc1	–	–	–	–	–	–	–	–	–	8910 nM (active)	–	–	–	–
Nc1nnc(-c2cccc(Cl)c2Cl)c(N)n1	-17	-20	inactive	inactive	inactive	inactive	inactive	inactive	inactive	inactive	–	–	–	–
